Source: PubChem (several laboratories)
Rows were chosen to be rich in hits. Some 0.98% of all compounds tested hit in one or more screens of this group.
LANA DNA inh = inhibitors of KSHV LANA C-terminal domain DNA binding; actives 0.078% (n = 340,000); inhibition, % at 9 µM; MBP-C-LANA/FAM-LBS DNA binding, fluorescence polarization;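 active = highest replicate inhibition at or above 60% at 9 µM, even if other replicates fall short; inactive = all replicates below 60% inhibition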;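 note: 0% = neutral control wells and 100% = 4 µM acridine orange control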
RTF Ca sens act = cardiac RTF calcium sensitization; actives 0.24% (n = 340,000); IANBD-labeled TnC RTF fluorescence at EC20 calcium; 0% EC20 calcium, 100% full calcium; activation, % at 7.2 µM;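 active = activation above the mean over all tested compounds plus 3 SD, cut at about 30% in these data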;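 note: rise in fluorescence read as greater calcium sensitivity of cardiac thin filaments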
RTF Ca sens inh = cardiac RTF calcium desensitization; P19429+P45379; IANBD-labeled cardiac RTF, Ca2+ fluorescence; inhibition, % at 7.15 µM; actives 0.12% (n = 340,000);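 active = inhibition above the mean inhibition of all tested compounds plus 3 SD, cut at about 17% in these data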;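 note: assay run at fixed EC70 calcium of 1.6 mM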
Keap1-Nrf2 PPI = inhibitors of human Keap1-Nrf2 protein-protein interaction. Q14145. Keap1 Kelch-Nrf2 peptide fluorescence polarization, 1536-well. inhibition, % at 9.4 µM. actives 0.15% (n = 340,000). AID 504523; in the data active = inhibition above about 12%;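 note: human Keap1 Kelch domain with fluorescein labeled Nrf2 9mer peptide probe; 0% = neutral control wells and 100% = peptide positive control; higher means more block of Keap1 binding to Nrf2 peptide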
LANA-H2A inh = blocks KSHV LANA binding to histone H2A/H2B | Q9QR71 | cell-free LANA-H2A/H2B peptide, fluorescence polarization | inhibition, % (no concentration beside the values) | actives 0.6% (n = 320,000); in the data active = inhibition mostly above about 10%, no sharp cut-off; inactive = mostly below about 6.7%
Target sequence (Q9QR71 whole entry, looked up): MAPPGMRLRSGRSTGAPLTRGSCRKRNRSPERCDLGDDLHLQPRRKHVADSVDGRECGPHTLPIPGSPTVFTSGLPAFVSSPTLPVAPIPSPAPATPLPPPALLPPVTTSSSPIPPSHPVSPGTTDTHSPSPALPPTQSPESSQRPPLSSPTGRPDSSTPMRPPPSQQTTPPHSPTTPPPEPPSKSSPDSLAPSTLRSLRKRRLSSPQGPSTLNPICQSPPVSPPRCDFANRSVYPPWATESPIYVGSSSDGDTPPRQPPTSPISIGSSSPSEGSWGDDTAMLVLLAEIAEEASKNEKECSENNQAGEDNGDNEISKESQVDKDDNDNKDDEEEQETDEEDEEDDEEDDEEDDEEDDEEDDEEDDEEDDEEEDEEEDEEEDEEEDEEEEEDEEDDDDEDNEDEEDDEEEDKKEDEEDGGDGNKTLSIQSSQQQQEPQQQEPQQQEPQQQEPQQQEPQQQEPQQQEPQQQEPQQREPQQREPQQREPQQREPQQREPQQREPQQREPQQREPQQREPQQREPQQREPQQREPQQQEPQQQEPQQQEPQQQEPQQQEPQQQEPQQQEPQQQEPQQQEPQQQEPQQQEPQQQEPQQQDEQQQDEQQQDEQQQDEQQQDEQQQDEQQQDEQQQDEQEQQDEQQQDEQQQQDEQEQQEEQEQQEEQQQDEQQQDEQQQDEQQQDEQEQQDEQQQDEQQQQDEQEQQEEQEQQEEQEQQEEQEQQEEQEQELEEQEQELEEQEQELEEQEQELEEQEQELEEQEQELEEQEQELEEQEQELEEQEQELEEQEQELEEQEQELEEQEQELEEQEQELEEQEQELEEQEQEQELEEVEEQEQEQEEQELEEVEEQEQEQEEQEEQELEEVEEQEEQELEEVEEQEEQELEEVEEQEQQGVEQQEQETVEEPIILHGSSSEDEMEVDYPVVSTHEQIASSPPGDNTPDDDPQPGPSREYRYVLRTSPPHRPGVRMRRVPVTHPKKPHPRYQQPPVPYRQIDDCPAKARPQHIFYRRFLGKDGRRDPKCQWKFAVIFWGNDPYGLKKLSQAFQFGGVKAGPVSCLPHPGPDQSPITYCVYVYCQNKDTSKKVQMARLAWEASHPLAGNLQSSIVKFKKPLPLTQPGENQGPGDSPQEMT
Numbers without * were called inactive.

For O=C(CNc1ccccc1Cl)N/N=C1\CCCc2ccccc21 the results were LANA DNA inh 0, RTF Ca sens act 2, RTF Ca sens inh -7, Keap1-Nrf2 PPI -1 and LANA-H2A inh -4.
For CC(C)Cn1c(CCCNC(=O)c2ccc(F)cc2)nc2ccccc21 the results were LANA DNA inh -2, RTF Ca sens act 1, RTF Ca sens inh -6, Keap1-Nrf2 PPI -3 and LANA-H2A inh 11*.
For C=CCNC(=S)N1CCN(Cc2ccccc2)CC1 the results were LANA DNA inh -2, RTF Ca sens act 6, RTF Ca sens inh -16, Keap1-Nrf2 PPI 0 and LANA-H2A inh 18*.
`Cc1cccc(NC(=O)CCc2nnc3ccc(N4CCC(C)CC4)nn23)n1` gave LANA DNA inh 0, RTF Ca sens act 1, RTF Ca sens inh -4, Keap1-Nrf2 PPI -8 and LANA-H2A inh 2.
For COc1ccccc1CNC(=O)COC(=O)/C=C/c1ccc2ccccc2n1 the results were LANA DNA inh -1, RTF Ca sens act 0, RTF Ca sens inh -7, Keap1-Nrf2 PPI 0 and LANA-H2A inh 17*.
COCCCNC(=O)Cn1cnc2c(OCc3ccccc3)ncnc21 was read as LANA DNA inh 0, RTF Ca sens act 4, RTF Ca sens inh -5, Keap1-Nrf2 PPI -2 and LANA-H2A inh 194*.
Screening Oc1c(N=NC(=S)Nc2ccccc2F)c2ccccc2n1Cc1ccccc1F returned LANA DNA inh 0, RTF Ca sens act 5, RTF Ca sens inh -5, Keap1-Nrf2 PPI 0 and LANA-H2A inh -1.
C[C@H](CO)N1C[C@H](C)[C@@H](CN(C)C(=O)NC2CCCCC2)Oc2c(NC(=O)Cc3ccccc3)cccc2C1=O was read as LANA DNA inh -1, RTF Ca sens act 5, RTF Ca sens inh 7, Keap1-Nrf2 PPI -3 and LANA-H2A inh 3.
CCC(C(=O)NC1CC(C)(C)NC(C)(C)C1)c1ccccc1 (stereo not given) was read as LANA DNA inh 0, RTF Ca sens act 3, RTF Ca sens inh -3, Keap1-Nrf2 PPI -2 and LANA-H2A inh 14*.
Screening c1ccc(Nc2cccc3ccccc23)cc1 returned LANA DNA inh 2, RTF Ca sens act 10, RTF Ca sens inh -6 and Keap1-Nrf2 PPI -1.
For COc1ccccc1NC(=O)c1ccc(NC(=O)COC(=O)C2CC2C)cc1 (stereo not given) the results were LANA DNA inh -1, RTF Ca sens act -8, RTF Ca sens inh 0, Keap1-Nrf2 PPI -1 and LANA-H2A inh 19*.
Screening O=C(c1ccc(O)cc1)c1ccc(C(=O)c2ccc(O)cc2)cc1 returned LANA DNA inh -1, RTF Ca sens act 7, RTF Ca sens inh -5, Keap1-Nrf2 PPI -3 and LANA-H2A inh 13*.
`O=C(CSCCO)Nc1cccc([N+](=O)[O-])c1` gave LANA DNA inh -1, RTF Ca sens act 10, RTF Ca sens inh 3, Keap1-Nrf2 PPI -5 and LANA-H2A inh 5.
`COc1ccc2sc(-c3ccccc3OC)c(C#CC(C)(C)O)c2c1` gave LANA DNA inh 70*, RTF Ca sens act 3, RTF Ca sens inh -9, Keap1-Nrf2 PPI -1 and LANA-H2A inh 1.
`CCn1cc(C(=O)O)c(=O)c2cnc(N3CCN(C(=S)NC(=O)c4ccccc4)CC3)nc21` gave LANA DNA inh 1, RTF Ca sens act -2, RTF Ca sens inh 2, Keap1-Nrf2 PPI -7 and LANA-H2A inh 14*.
Screening CC(C)CNc1c(N)c(=O)oc2ccccc12 returned LANA DNA inh 1, RTF Ca sens act -9, RTF Ca sens inh 1, Keap1-Nrf2 PPI -3 and LANA-H2A inh -7.
Screening CCOC(=O)CC1C(=O)NCCN1c1nc2ccc(C)cn2c(=O)c1/C=C1\SC(=S)N(CC(C)C)C1=O (stereo not given) returned LANA DNA inh -4, RTF Ca sens act 182*, RTF Ca sens inh -231, Keap1-Nrf2 PPI -141 and LANA-H2A inh -31.
Screening O=C(NCC(c1cccs1)N1CCOCC1)c1ccc(Cl)c(S(=O)(=O)N2CCOCC2)c1 (stereo not given) returned LANA DNA inh 0, RTF Ca sens act -5, RTF Ca sens inh -18, Keap1-Nrf2 PPI 1 and LANA-H2A inh 1.
`CN(C)c1ccc(/C=C/c2nc3ccccc3c(=O)n2-c2ccc(C(=O)O)cc2)cc1` gave LANA DNA inh -1, RTF Ca sens act 538*, RTF Ca sens inh -498, Keap1-Nrf2 PPI -274 and LANA-H2A inh 5.
Screening COc1ccc(OC)c(C2C3CN(C(C)C)CC=C3C(C#N)=C(N)C2(C#N)C#N)c1 (stereo not given) returned LANA DNA inh 20, RTF Ca sens act 17, RTF Ca sens inh -29, Keap1-Nrf2 PPI 1 and LANA-H2A inh 3.
